Experimental data as given in PubChem BioAssay AID651814 (National Center for Advancing Translational Sciences (NCATS), 2012).
Values joined by “and” are separate entries in the source; they are usually repeats but may differ in a detail not shown here. Equal values may be shown once. Among all 2,100 compounds or so, about 590 (28%) were called active. Roughly 42% stayed inconclusive and do not appear here. This is one part of the list. Unmarked numbers belong to inactive results. The call rests on the fitted dose curve; in most records, active means well fitted inhibition curve with a large enough effect; inconclusive means small, poorly fitted or top-dose-only effect; inactive means flat fitted curve, though single readings scatter.

target: DNA dC->dU-editing enzyme APOBEC-3F (Homo sapiens) (UniProt Q8IUX4); experiment: qHTS for inhibitors of Vif-A3F interactions: Cherry picks; details: HeLa A3F-eYFP + Vif (tagged APOBEC3F with the HIV-1 protein that degrades it), eYFP fluorescence, 24 h; further: nearly all actives have a fitted effect of over 70% in size;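 on max response: % of control where 0% means no effect; active compounds raise eYFP fluorescence by blocking Vif-driven A3F loss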
How it was run: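 Read-out: yellow fluorescence (ex 488 nm, em 500-530 nm) by laser-scanning cytometer after 24 h compound exposure, several concentrations, at 37 deg C. Cells: HeLa line stably co-expressing Vif and C-terminally eYFP-tagged A3F; MG132 served as positive control.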
Potency means the concentration at half of the fitted maximal effect.

Chain of DNA dC->dU-editing enzyme APOBEC-3F (Homo sapiens) (Q8IUX4 whole entry, looked up): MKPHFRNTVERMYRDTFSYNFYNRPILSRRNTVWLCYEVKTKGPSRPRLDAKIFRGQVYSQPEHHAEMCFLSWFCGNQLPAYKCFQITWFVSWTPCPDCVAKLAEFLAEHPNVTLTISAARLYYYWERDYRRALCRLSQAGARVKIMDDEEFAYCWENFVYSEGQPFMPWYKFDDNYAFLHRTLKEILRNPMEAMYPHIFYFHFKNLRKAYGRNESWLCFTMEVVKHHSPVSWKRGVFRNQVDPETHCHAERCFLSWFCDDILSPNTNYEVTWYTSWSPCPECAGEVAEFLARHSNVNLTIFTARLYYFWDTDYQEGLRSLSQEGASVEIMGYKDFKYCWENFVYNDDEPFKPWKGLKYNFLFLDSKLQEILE

SMILES	Potency	max response
CCN(CC)c1ccc2c(c1)oc(=O)c1c(Cl)cc(=O)oc12	20.6 µM (active)	–
COc1ccc(NC(=O)c2oc3ccc(S(=O)(=O)N4CCOCC4)cc3c2C)cc1	–	-0.455%
Cc1ccc(NC(=O)/C(C#N)=C\c2ccc(-c3ccc(Cl)cc3)o2)c(C)c1	7.31 µM (active)	–
O=C(c1ccccn1)C1CCCN(Cc2cn[nH]c2-c2cc3ccccc3o2)C1 (stereo not drawn)	–	1.54%
Cc1ccc2nc(NS(=O)(=O)c3ccc(Cl)cc3)c(Nc3ccc(C(=O)O)cc3)nc2c1	–	-8.36%
C=CCN1C(=O)c2cccc3c(N4CCCCC4)ccc(c23)C1=O	16.4 µM (active)	–
CC(C)(C)NC(=S)N/N=C\c1ccc(-c2ccc([N+](=O)[O-])cc2)o1	14.6 µM (active)	–
Cc1ccc(S(=O)(=O)c2cc3ccccc3oc2=Nc2ccc3c(c2)OCO3)cc1	–	-1.94%
c1cncc(-c2nc(NCc3cccs3)c3ccccc3n2)c1	–	-5.9%
CCC(=O)NC(=S)Nc1cccc(Cl)c1N1CCCC1	–	-0.93%
CCN(CC)c1ccc(/C=C/c2ccccn2)cc1	5.17 µM (active)	–
CCCCOc1nc2ccccc2nc1NS(=O)(=O)c1ccc(F)cc1	–	5.01%
COc1ccc(C(=O)NC(=S)NCc2cccnc2)cc1Cl	–	-3.18%
COc1cccc(Sc2ccccc2/C=N/NC(N)=O)c1	–	-25.5%
Clc1ccccc1Cn1c(/C=C/c2ccco2)nc2ccccc21	–	-8.9%
Cc1ccc(C2C(C(=O)c3cccs3)=C(O)C(=O)N2c2nnc(C)s2)cc1 (stereo not drawn)	19.8 µM (active)	–
N#Cc1c(NC(=O)c2ccc([N+](=O)[O-])o2)sc2c1CCC2	–	-22.4%
Cc1ccc(NC(=O)CSc2n[nH]c(-c3ccccn3)n2)cc1	–	-3.6%
C/C(=N/NC(N)=S)c1ccc(Br)s1	–	1.12%
CC(C)n1cnc2c(NCc3ccccc3)cc(N[C@H](C)CO)cc21	12.5 µM (active)	–
Cc1cc(NC(=O)Nc2nnc(N(C)Cc3ccccc3)s2)ccc1Br	–	-0.38%
COC(=O)C1=COC(C)C2CN3CCc4c([nH]c5cc(OC)c(OC)cc45)C3CC12 (stereo not drawn)	–	-8.29%
COc1cccc(N2CC(O)=C(c3nc4ccccc4s3)C2=N)c1	5.59 µM (active)	–
CCc1c(C)nc(SCC(=O)c2cccs2)c(C#N)c1C	–	0.208%
CCOC(=O)c1ccc(NC(=O)CSc2nc(-c3cccs3)cc(C(F)(F)F)c2C#N)cc1	16.4 µM (active)	–

SMILES	Potency	max response
Cc1ccc(C)c(NC(=O)N2CC=C(c3c[nH]c4ccccc34)CC2)c1	–	-19.7%
CC(=O)c1sc2nc(-c3cccs3)cc(C(F)(F)F)c2c1N	7.31 µM (active)	–
CN(C)c1ccc(/C=C/c2ccnc3ccccc23)cc1	13 µM (active)	–
O=C(CN1C(=O)CSc2ncccc21)Nc1cccc(Cl)c1	–	-15.2%
Cc1cc(C(F)(F)F)c2c(N)c(C(=O)Nc3cc(C)on3)sc2n1	–	-20.9%
O=C1NC(c2ccccc2Br)=N/C1=C\c1ccco1	–	-25.1%
Cc1ccccc1NCC(=O)N=Nc1c(O)[nH]c2ccc([N+](=O)[O-])cc12	–	-1.42%
N#C/C(=C/c1ccc(N2CCOCC2)o1)C(=O)NC1CCCCC1	16.4 µM (active)	–
COCCNC(=S)N/N=C(\C)c1ccc(OC(F)F)cc1	–	0.658%
CC(=O)Nc1ccc(Nc2c3c4c(cccc4n(C)c2=O)C(=O)c2ccccc2-3)cc1	–	-27.5%
O=C(/C=C/c1ccco1)NC(=S)Nc1ccc(N2CCCC2)cc1	–	-28%
COc1ccc(Nc2nc(C)nc3sc4c(c23)CCC4)cc1O	–	-29.4%
Cn1nnnc1SCCNCc1cc(Br)ccc1OCc1ccccc1Cl	–	-14.7%
COc1cc(/C=C(/C#N)c2nc3ccccc3[nH]2)ccc1OCC(=O)Nc1ccccc1C(C)C	16.4 µM (active)	–
O=C1/C(=C/c2ccc(O)cc2)SC(=S)N1CC1CCCO1 (stereo not drawn)	–	5.6%
CCN(CC)c1ccc(/C=N/NC(=S)NC)c(O)c1	–	-6.91%
CC1CCN(C(=O)C(C)Sc2nc(-c3ccccc3)cc(C(F)(F)F)n2)CC1 (stereo not drawn)	–	1.1%
C=CCN=c1scc(-c2ccc(F)cc2)n1/N=C/c1ccccn1	–	5.22%
N#CC1=C(N)Oc2ccc3ccc(O)cc3c2C1c1ccsc1 (stereo not drawn)	–	-15.9%
Cc1nonc1NC(=O)CSc1nc2c(C)cccc2cc1C#N	18.4 µM (active)	–
Cc1nc2ccc(NC(=O)c3cc(S(=O)(=O)N(C)c4ccccc4)ccc3Cl)cc2s1	–	-11.3%
CN1/C(=C\C=C2/SC(=S)NC2=O)C(C)(C)c2ccccc21	4.44 µM (active)	–
COc1ccccc1N1N=C(c2ccc([N+](=O)[O-])cc2)CC1c1ccccc1 (stereo not drawn)	1.12 µM (active)	–
COc1ccccc1N1C(=O)c2cccc3c(C(=O)O)ccc(c23)C1=O	–	1.5%
CCCCN1C(=O)/C(=C/C=C2/CC(C)(C)CN2C)SC1=S	3.96 µM (active)	–

SMILES	Potency	max response
c1ccc(-c2cnn3c(-c4ccccc4)c(-c4ccccc4)nc3n2)cc1	1.84 µM (active)	–
Cc1ccc(/C(C#N)=C\c2ccc(N3CCOCC3)o2)cc1	12.5 µM (active)	–
COc1cc(/C=C/C(C)=NNc2ccccc2)ccc1O	–	-28.1%
Cn1cc(/C=C2\SC(=O)N(c3ccccc3)C2=O)c2ccccc21	–	-28.8%
N#Cc1c(NC(=O)/C=C/C(=O)O)sc2c1CCN(Cc1ccccc1)C2	–	-10.7%
COC(=O)c1c(-c2ccccc2Cl)noc1/C=C/N(C)C	–	2.98%
COc1ccc(S(=O)(=O)N2c3ccccc3OCC2CC(=O)O)cc1 (stereo not drawn)	–	-27.6%
COc1ccccc1-c1noc(-c2ccc(NCc3ccco3)c([N+](=O)[O-])c2)n1	14.6 µM (active)	–
CCCCCCc1cc2cc(-c3nnc(-c4ccccc4O)o3)c(=O)oc2cc1O	–	6.08%
O=C(Nc1cc(Cl)ccc1-n1cncn1)c1ccc([N+](=O)[O-])s1	15.8 µM (active)	–
CCN(CC)c1nc2ccccc2nc1C(C#N)C(=O)NCCc1ccccc1 (stereo not drawn)	3.66 µM (active)	–
COc1ccc(N=Cc2c(O)c3ccccc3n2C(C)=O)cc1	20.6 µM (active)	–
Cc1c(C(=O)Nc2ccc(C(C)C)cc2)sc2nc3n(c(=O)c12)CCC3	–	-1.94%
CN1C(=O)N(C)c2ccc(C=O)c3cccc1c23	–	-1.54%
COc1cccc(C2=CC(c3cccs3)n3nnnc3N2)c1 (stereo not drawn)	6.27 µM (active)	–
Cc1cc(OCC(=O)Nc2nnc(C3CC3)s2)ccc1Cl	–	2.35%
CC(=O)n1cc(/C=N/NC(=O)c2sc(C)nc2C)c2ccccc21	–	-21.7%
COc1ccc(/C=C(/C(=O)c2cccs2)N2C=CC=CC2=C(C#N)C#N)cc1	–	-25.3%
CCCC(=O)NC(c1ccc(OC)cc1)c1c(O)ccc2ccccc12 (stereo not drawn)	–	-21%
COc1cc(N(C)C)c(OC)cc1/C=C/c1ccnc2ccccc12	20.6 µM (active)	–
O=c1c2ccccc2sc2ccc(NCCCN3CCOCC3)cc12	20.6 µM (active)	–
CC(=O)N1CCc2nc3sc(C(=O)c4ccc(F)cc4)c(N)c3c(C(F)(F)F)c2C1	20.6 µM (active)	–
COC(=O)c1sccc1NC(=S)Nc1cc(C)cc(C)c1	–	-0.135%
CCCCOc1ccc(/C=C/C2=CC(C)(C)NC(=S)N2)cc1OCC	–	-3.97%
CCCN(C(=O)CSc1n[nH]c(-c2ccc(OC)cc2)n1)c1c(N)n(Cc2ccccc2)c(=O)[nH]c1=O	–	-13.7%

SMILES	Potency	max response
N#CCC(=O)N/N=C/c1ccc(N2N=C(c3ccccc3)CC2c2ccccc2)cc1 (stereo not drawn)	18.4 µM (active)	–
O=C(NNC1=Nc2cccc3cccc1c23)c1ccc(Br)cc1	16.4 µM (active)	–
CN(C)c1ccc(C=C2SC(=S)NC2=O)cc1	17.7 µM (active)	–
CCOC(=O)c1c(CN(CC)CC)n(-c2ccccc2)c2ccc(O)cc12	–	0.203%
COc1ccc(OC)c(NC(=O)c2sc3nc(Cc4ccccc4)cc(C(F)(F)F)c3c2N)c1	8.2 µM (active)	–
Cc1cc(C)c(NC(=O)Cn2c(=O)n(Cc3ccc(C(=O)NCc4ccco4)cc3)c(=O)c3sccc32)c(C)c1	14.6 µM (active)	–
Fc1ccc(CNc2nc3ccc(Cl)cc3n3nnnc23)cc1	–	-20.9%
CC(=O)Oc1ccc(N2C(=O)c3cccc4c([N+](=O)[O-])ccc(c34)C2=O)cc1	–	-15.1%
Nc1nc2n[nH]nc2c(=O)[nH]1	6.51 µM (active) and 3.53 µM (active)	–
CC(=O)Nc1sc(/C(C#N)=C\c2cccc(Cl)c2)nc1-c1ccc(C)cc1	6.51 µM (active)	–
Nc1c(C(=O)c2ccc(Cl)cc2)sc2nc3c(cc12)CCC3	23.1 µM (active)	–
S=C(NCCSCc1ccc(Cl)cc1)Nc1ccccc1	–	-0.773%
CCOc1ccccc1OCC(=O)N/N=C(\C)Cc1ccc(OC)cc1	–	-18.5%
CC[n+]1ccccc1/C=C/c1ccc(N(C)C)cc1	20.6 µM (active)	–
O=C1S/C(=C\c2ccc(N3CCOCC3)o2)C(=O)N1c1ccccc1	3.53 µM (active)	–
C/C(=N\NC(=O)c1cc(-c2ccncc2)nc2ccccc12)c1ccc(N2CCOCC2)cc1	–	-14.9%
CCc1nnc(NC(=O)CSc2nnc(-c3ccccc3O)n2-c2ccc(C)cc2C)s1	–	-23.9%
O=C(Nc1ccccc1-c1nc2ccccc2[nH]1)c1ccc(N2C(=O)CCC2=O)cc1	18.4 µM (active)	–
CCN(CC)C(=O)c1sc2nc(-c3cccs3)cc(-c3ccc(Cl)cc3)c2c1N	15.8 µM (active)	–
O=S(=O)(Nc1cc(Sc2ncn[nH]2)c(O)c2ccccc12)c1ccccc1	–	-29.8%
O=C(Cn1ncc(Cl)c(Cl)c1=O)N1CCN(S(=O)(=O)c2ccc3ccccc3c2)CC1	–	-29%
C=CCSc1nc2sc3c(c2c(=O)n1CC)CCC3	–	-3.63%
CCN(CC)c1ccc(/C=C/C2=C3C=CC=CC3NC=C2)cc1 (stereo not drawn)	18.4 µM (active)	–
